In PubChem BioAssay (EPA / NIEHS):
Records with an inconclusive call do not appear. Active and inactive are the calls of the source. Rule for the calls, unless noted: active = hit-call score of the fitted dose curve at least 0.9, where 1 is the maximum; inactive = score below 0.9.

How the values were obtained:
[1] = target: human Peroxisome Proliferator-activated Receptor delta (PPARd), PPARD (gene 5467) (UniProt Q03181); experiment: ATG_PPARd_TRANS: Attagene TRANS-FACTORIAL HepG2 Assay for human Peroxisome Proliferator-activated Receptor delta (PPARd) (AID 2283002; active = hit-call score of the fitted dose curve at least 0.9, where 1 is the maximum)
Sequence of human Peroxisome Proliferator-activated Receptor delta (PPARd), PPARD (gene 5467) (Q03181 whole entry, looked up, the tested form may be a part): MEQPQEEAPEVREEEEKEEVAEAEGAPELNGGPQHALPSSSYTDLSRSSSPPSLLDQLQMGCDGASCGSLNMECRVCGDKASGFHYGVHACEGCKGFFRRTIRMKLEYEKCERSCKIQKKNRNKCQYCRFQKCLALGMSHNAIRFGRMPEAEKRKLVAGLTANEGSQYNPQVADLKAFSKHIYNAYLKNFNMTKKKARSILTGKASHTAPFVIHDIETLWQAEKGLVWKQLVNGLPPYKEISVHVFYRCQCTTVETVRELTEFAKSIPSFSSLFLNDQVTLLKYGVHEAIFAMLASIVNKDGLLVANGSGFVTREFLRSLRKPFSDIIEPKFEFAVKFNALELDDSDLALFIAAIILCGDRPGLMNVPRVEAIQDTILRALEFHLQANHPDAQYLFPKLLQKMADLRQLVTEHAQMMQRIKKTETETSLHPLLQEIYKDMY
Summary of the method: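 HepG2 cells transiently transfected with GAL4-UAS multiplexed reporter units driven by exogenous chimeric NR-GAL4 proteins; 24 h compound exposure. Reporter mRNA measured by RT-PCR, 6-FAM primer extension, HpaI digestion and capillary electrophoresis; gain of signal fitted relative to DMSO.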

[2] = read-out: Intercellular Adhesion Molecule 1 (ICAM1), ICAM1 (gene 3383); experiment: BSK_3C_ICAM1: BioMAP Diversity Plus: 3C Assay for Intercellular Adhesion Molecule 1 (ICAM1) Biomarker Activity (AID 2283003); conditions: primary human endothelial cells (HUVEC); actives raise or lower the signal
Summary of the method: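 Using DMSO as baseline, bidirectional curve fitting was applied to ICAM-1 ELISA signals from HUVEC in the 3C system, measured 24 h after compound addition.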

[3] = target: Peroxisome proliferator-activated receptor gamma (Homo sapiens) (UniProt P37231); experiment: ATG_PPARg_TRANS: Attagene TRANS-FACTORIAL HepG2 Assay for human Peroxisome Proliferator-activated Receptor-gamma (PPARg) (AID 2283007; active = hit-call score of the fitted dose curve at least 0.9, where 1 is the maximum)
Sequence of Peroxisome proliferator-activated receptor gamma (Homo sapiens) (P37231 whole entry, looked up): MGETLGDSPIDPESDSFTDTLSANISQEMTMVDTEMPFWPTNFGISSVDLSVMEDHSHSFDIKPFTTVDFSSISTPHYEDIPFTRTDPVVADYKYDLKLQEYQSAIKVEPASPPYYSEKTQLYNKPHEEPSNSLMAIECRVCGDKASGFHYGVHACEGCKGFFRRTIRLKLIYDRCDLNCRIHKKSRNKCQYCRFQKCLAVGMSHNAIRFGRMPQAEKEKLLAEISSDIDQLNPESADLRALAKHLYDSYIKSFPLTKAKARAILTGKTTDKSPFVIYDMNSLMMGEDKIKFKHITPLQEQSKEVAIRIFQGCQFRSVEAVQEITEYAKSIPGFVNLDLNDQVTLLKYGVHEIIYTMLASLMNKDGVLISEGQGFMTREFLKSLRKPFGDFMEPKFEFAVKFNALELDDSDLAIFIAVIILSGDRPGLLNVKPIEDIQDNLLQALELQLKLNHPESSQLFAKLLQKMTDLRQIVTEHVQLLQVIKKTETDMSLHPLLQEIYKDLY
Summary of the method: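 Human hepatoma HepG2, transient MRTU transfection, 24 h treatment. mRNA reporter signal by RT-PCR plus capillary electrophoresis, fluorescence detection; fitted for increase over DMSO negative control.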

[4] = target: Nuclear receptor subfamily 1 group I member 2 (Homo sapiens) (UniProt O75469); experiment: ATG_PXR_TRANS: Attagene TRANS-FACTORIAL HepG2 Assay for human Pregnane X Receptor (PXR) (AID 2283008; active = hit-call score of the fitted dose curve at least 0.9, where 1 is the maximum)
Sequence of Nuclear receptor subfamily 1 group I member 2 (Homo sapiens) (O75469 whole entry, looked up, the tested form may be a part): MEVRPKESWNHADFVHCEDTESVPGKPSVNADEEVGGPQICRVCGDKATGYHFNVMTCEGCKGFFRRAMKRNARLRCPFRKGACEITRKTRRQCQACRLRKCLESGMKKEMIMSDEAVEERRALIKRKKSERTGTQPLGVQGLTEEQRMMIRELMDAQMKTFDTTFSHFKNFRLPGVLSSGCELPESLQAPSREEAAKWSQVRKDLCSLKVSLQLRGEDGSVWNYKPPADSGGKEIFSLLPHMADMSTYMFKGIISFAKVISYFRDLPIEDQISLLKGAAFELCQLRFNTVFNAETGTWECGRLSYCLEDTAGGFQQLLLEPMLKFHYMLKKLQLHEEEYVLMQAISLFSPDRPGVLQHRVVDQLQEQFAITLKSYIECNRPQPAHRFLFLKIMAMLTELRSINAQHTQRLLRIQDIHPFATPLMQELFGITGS
Summary of the method: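 Trans-factorial format: exogenous NR-Gal4 fusion activity, not endogenous factor, in transfected human HepG2 liver cells. After 24 h dosing, RNA isolated, reverse-transcribed, amplified and resolved by capillary electrophoresis; induction scored versus DMSO.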

[5] = target: human RAR-related Orphan Receptor beta (RORb), RORB (gene 6096) (UniProt Q92753); experiment: ATG_RORb_TRANS: Attagene TRANS-FACTORIAL HepG2 Assay for human RAR-related Orphan Receptor beta (RORb) (AID 2283010; active = hit-call score of the fitted dose curve at least 0.9, where 1 is the maximum)
Summary of the method: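 Multiplexed transcription-factor reporter assay: HepG2 cells transiently carrying NR-Gal4/GAL4-UAS constructs, 24 h treatment, mRNA quantified by RT-PCR plus capillary electrophoresis fluorescence; activity scored as induction over DMSO.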

[6] = target: human RAR-related Orphan Receptor gamma (RORg), RORC (gene 6097) (UniProt P51449); experiment: ATG_RORg_TRANS: Attagene TRANS-FACTORIAL HepG2 Assay for human RAR-related Orphan Receptor gamma (RORg) (AID 2283011; active = hit-call score of the fitted dose curve at least 0.9, where 1 is the maximum)
Sequence of human RAR-related Orphan Receptor gamma (RORg), RORC (gene 6097) (P51449 whole entry, looked up, the tested form may be a part): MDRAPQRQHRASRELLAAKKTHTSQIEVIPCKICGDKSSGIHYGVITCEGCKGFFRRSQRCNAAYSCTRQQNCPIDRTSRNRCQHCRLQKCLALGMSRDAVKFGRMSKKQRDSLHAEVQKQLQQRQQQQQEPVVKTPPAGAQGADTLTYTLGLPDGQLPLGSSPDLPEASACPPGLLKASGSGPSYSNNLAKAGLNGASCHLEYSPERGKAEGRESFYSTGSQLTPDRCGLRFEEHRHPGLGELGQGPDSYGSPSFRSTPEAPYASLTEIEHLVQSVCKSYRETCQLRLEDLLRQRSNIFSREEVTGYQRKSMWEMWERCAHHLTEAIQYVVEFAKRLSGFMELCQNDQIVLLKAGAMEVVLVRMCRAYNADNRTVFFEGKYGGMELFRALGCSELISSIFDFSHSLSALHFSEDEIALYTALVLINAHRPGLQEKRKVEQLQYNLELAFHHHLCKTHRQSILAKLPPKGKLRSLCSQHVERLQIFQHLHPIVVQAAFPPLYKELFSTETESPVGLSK
Summary of the method: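 Activity is scored as increase in GAL4-UAS reporter mRNA over DMSO, detected by fluorescent RT-PCR and capillary electrophoresis in HepG2 cells transiently expressing a RORg-Gal4 chimera, 24 h after dosing.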

[7] = target: Retinoic acid receptor RXR-alpha (Homo sapiens) (UniProt P19793); experiment: ATG_RXRa_TRANS: Attagene TRANS-FACTORIAL HepG2 Assay for human Retinoid X Receptor alpha (RXRa) (AID 2283012; active = hit-call score of the fitted dose curve at least 0.9, where 1 is the maximum)
Sequence of Retinoic acid receptor RXR-alpha (Homo sapiens) (P19793 whole entry, looked up, the tested form may be a part): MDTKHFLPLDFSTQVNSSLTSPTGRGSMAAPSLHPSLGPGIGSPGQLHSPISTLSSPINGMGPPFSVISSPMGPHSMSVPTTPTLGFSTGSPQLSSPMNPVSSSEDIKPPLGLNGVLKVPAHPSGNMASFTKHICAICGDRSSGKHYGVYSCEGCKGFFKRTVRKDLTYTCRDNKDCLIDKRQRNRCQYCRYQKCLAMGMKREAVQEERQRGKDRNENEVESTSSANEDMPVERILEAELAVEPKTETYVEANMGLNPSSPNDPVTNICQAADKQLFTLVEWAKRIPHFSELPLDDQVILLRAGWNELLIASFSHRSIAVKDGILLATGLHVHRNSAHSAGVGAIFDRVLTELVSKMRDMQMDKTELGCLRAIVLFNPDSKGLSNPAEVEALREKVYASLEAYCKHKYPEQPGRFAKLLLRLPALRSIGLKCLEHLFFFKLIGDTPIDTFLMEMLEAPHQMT
Summary of the method: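 Chimeric NR-GAL4 trans-activation in HepG2, 24 h treatment; reporter transcripts quantified by fluorescence on capillary electrophoresis, analysed for upward change from DMSO.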

[8] = read-out: E-selectin (Homo sapiens) (UniProt P16581); experiment: BSK_3C_Eselectin: BioMAP Diversity Plus: 3C Assay for Eselectin Biomarker Activity (AID 2283015); conditions: primary human endothelial cells (HUVEC); actives raise or lower the signal
Summary of the method: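 Human vascular endothelium from umbilical vein is exposed to test chemicals for 24 h. E-selectin levels are read by ELISA and compared with DMSO controls.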

[9] = read-out: Interleukin-1 alpha (IL1a), IL1A (gene 3552); experiment: BSK_BE3C_IL1a: BioMAP Diversity Plus: BE3C Assay for Interleukin-1 alpha (IL1a) Biomarker Activity (AID 2283016); conditions: primary human bronchial epithelial cells; actives raise or lower the signal
Summary of the method: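 Measured in human lung primary bronchial epithelial cells: IL-1a by ELISA at 24 h after dosing, with bidirectional fitting against DMSO.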

[10] = read-out: Monocyte Chemoattractant Protein-1 (MCP1), CCL2 (gene 6347); experiment: BSK_3C_MCP1: BioMAP Diversity Plus: 3C Assay for Monocyte Chemoattractant Protein-1 (MCP1) Biomarker Activity (AID 2283017); conditions: primary human endothelial cells (HUVEC); actives raise or lower the signal
Summary of the method: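 Endothelial cells from human umbilical vein are dosed with chemical, cultured 24 h, then assayed for MCP-1 by ELISA; both increases and decreases are modelled against DMSO controls.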

[11] = read-out: Monocyte Chemoattractant Protein-1 (MCP1), CCL2 (gene 6347); experiment: BSK_4H_MCP1: BioMAP Diversity Plus: 4H Assay for Monocyte Chemoattractant Protein-1 (MCP1) Biomarker Activity (AID 2283018); conditions: primary human endothelial cells (HUVEC); actives raise or lower the signal
Summary of the method: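 Primary human umbilical vein endothelium is exposed to chemical for 24 h before MCP-1 is assayed by ELISA. Concentration-response fitted bidirectionally relative to DMSO.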

[12] = read-out: Human Leukocyte Antigen - DR isotype (HLADR), HLA-DRA (gene 3122); experiment: BSK_3C_HLADR: BioMAP Diversity Plus: 3C Assay for Human Leukocyte Antigen - DR isotype (HLADR) Biomarker Activity (AID 2283019); conditions: primary human endothelial cells (HUVEC); actives raise or lower the signal
Summary of the method: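 Endothelial cells from human umbilical vein are treated with test chemical; after 24 h, HLA-DR levels are measured by ELISA. Data are fitted in both directions using DMSO as the baseline.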

[13] = read-out: Interleukin-8 (IL8), CXCL8 (gene 3576); experiment: BSK_3C_IL8: BioMAP Diversity Plus: 3C Assay for Interleukin-8 (IL8) Biomarker Activity (AID 2283020); conditions: primary human endothelial cells (HUVEC); actives raise or lower the signal
Summary of the method: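 Using DMSO-treated wells as the baseline, bidirectional curve fitting was applied to ELISA-measured IL-8 from human umbilical vein endothelial cultures sampled 24 h after compound addition.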

[14] = read-out: Monokine induced gamma interferon (MIG), CXCL9 (gene 4283); experiment: BSK_3C_MIG: BioMAP Diversity Plus: 3C Assay for Monokine induced gamma interferon (MIG) Biomarker Activity (AID 2283021); conditions: primary human endothelial cells (HUVEC); actives raise or lower the signal;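 for AC50: MIG protein level measured by immunoassay in the treated endothelial cultures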
Summary of the method: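 ELISA-measured MIG in dosed HUVEC 3C cultures at 24 h, analysed by bidirectional fitting with DMSO defining baseline activity.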

[15] = target: human Vitamin D Receptor (VDR), VDR (gene 7421) (UniProt P11473); experiment: ATG_VDR_TRANS: Attagene TRANS-FACTORIAL HepG2 Assay for human Vitamin D Receptor (VDR) (AID 2283022; active = hit-call score of the fitted dose curve at least 0.9, where 1 is the maximum)
Sequence of human Vitamin D Receptor (VDR), VDR (gene 7421) (P11473 whole entry, looked up, the tested form may be a part): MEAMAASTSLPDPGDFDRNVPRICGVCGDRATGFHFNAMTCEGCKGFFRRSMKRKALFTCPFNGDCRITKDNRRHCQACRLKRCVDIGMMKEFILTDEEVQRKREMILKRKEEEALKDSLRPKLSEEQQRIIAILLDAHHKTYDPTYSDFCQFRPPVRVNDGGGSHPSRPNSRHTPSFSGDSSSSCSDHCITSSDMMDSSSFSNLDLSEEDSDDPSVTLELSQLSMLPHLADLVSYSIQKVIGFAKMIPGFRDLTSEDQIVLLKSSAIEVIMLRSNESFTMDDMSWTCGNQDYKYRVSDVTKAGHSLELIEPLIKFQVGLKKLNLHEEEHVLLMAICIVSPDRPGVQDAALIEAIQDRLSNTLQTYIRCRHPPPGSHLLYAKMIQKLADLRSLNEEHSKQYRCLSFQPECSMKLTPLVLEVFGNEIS
Summary of the method: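 Fluorescence of labelled reporter cDNA fragments, resolved by capillary electrophoresis, gives mRNA induction after 24 h treatment of HepG2 cells carrying transfected Gal4-fusion reporter units. Activity is fitted in the positive direction with DMSO as baseline.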

[16] = target: human Retinoic Acid Receptor beta (RARb), RARB (gene 5915) (UniProt P10826); experiment: ATG_RARb_TRANS: Attagene TRANS-FACTORIAL HepG2 Assay for human Retinoic Acid Receptor beta (AID 2283004; active = hit-call score of the fitted dose curve at least 0.9, where 1 is the maximum)
Sequence of human Retinoic Acid Receptor beta (RARb), RARB (gene 5915) (P10826 whole entry, looked up, the tested form may be a part): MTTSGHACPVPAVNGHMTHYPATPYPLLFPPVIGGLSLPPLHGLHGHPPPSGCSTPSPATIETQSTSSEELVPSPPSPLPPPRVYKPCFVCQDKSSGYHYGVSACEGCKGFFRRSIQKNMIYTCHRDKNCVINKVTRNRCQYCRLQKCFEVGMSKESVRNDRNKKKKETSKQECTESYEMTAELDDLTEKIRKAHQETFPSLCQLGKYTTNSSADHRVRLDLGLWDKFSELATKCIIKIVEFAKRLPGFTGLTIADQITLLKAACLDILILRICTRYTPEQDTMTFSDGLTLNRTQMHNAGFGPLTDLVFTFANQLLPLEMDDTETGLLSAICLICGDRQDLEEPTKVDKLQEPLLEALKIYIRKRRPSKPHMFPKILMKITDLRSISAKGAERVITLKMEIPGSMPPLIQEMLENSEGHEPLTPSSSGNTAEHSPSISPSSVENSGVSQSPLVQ
Summary of the method: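 HepG2, transient MRTU transfection, NR–Gal4 chimera, 24 h treatment; RT-PCR plus CE fluorescence detection of reporter mRNA; gain of signal vs DMSO.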

[17] = target: Retinoic acid receptor alpha (Homo sapiens) (UniProt P10276); experiment: ATG_RARa_TRANS: Attagene TRANS-FACTORIAL HepG2 Assay for human Retinoic Acid Receptor alpha (RARa) (AID 2283005; active = hit-call score of the fitted dose curve at least 0.9, where 1 is the maximum)
Sequence of Retinoic acid receptor alpha (Homo sapiens) (P10276 whole entry, looked up, the tested form may be a part): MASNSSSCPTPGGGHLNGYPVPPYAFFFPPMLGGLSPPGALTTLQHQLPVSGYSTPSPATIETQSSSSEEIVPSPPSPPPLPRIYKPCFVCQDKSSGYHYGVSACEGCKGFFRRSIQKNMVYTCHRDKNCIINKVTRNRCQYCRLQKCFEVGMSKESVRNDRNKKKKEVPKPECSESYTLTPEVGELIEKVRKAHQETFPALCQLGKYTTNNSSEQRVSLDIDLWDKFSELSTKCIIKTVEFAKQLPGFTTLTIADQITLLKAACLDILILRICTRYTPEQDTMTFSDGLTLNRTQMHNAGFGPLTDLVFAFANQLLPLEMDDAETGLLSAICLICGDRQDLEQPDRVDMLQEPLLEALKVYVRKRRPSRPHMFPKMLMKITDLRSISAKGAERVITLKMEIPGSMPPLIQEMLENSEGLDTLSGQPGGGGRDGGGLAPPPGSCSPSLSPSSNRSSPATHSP
Summary of the method: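 HepG2 transiently transfected with multiplex GAL4-UAS reporter units including a human RARa–GAL4 chimera; 24 h compound exposure. Reporter mRNA quantified by RT-PCR, 6-FAM labeling and capillary electrophoresis; gain of signal versus DMSO.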

[18] = target: human Thyroid Receptor alpha (THRa1), THRA (gene 7067) (UniProt P10827); experiment: ATG_THRa1_TRANS: Attagene TRANS-FACTORIAL HepG2 Assay for human Thyroid Receptor alpha (THRa1) (AID 2283014; active = hit-call score of the fitted dose curve at least 0.9, where 1 is the maximum)
Sequence of human Thyroid Receptor alpha (THRa1), THRA (gene 7067) (P10827 whole entry, looked up, the tested form may be a part): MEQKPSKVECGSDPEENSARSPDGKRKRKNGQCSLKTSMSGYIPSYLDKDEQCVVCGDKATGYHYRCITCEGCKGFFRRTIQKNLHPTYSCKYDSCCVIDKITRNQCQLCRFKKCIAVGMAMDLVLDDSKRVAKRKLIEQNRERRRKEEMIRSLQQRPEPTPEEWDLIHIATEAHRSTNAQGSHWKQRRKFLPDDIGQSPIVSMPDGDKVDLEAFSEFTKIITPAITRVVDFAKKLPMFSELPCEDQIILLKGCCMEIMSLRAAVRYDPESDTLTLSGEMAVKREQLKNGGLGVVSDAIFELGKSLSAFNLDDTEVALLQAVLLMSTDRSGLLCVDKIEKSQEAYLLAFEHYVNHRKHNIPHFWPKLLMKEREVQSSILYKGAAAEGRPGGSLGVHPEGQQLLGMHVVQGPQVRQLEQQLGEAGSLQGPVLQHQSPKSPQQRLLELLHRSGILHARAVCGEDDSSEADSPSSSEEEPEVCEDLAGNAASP
Summary of the method: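 First, HepG2 cells receive multiple GAL4-UAS reporter units and the chimeric receptor. They are then dosed for 24 h, after which RNA is reverse-transcribed, amplified, labelled, HpaI-cut and sized by capillary electrophoresis; gain relative to DMSO is scored.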

[19] = BSK_3C_Proliferation: Cell Proliferation Assessment in the BioMAP Diversity Plus: 3C Assay (AID 2283006); conditions: primary human endothelial cells (HUVEC);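 for AC50: potency may reflect either rise or fall in cell number versus DMSO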
Summary of the method: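 Measured here: sulforhodamine B (0.1%) staining of TCA-fixed sub-confluent umbilical vein endothelial cultures 48 h post-dosing, absorbance 560 nm. DMSO served as negative control and baseline; both signal gain and loss were modelled.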

Measured: AC50

Sequence of E-selectin (Homo sapiens) (P16581 whole entry, looked up): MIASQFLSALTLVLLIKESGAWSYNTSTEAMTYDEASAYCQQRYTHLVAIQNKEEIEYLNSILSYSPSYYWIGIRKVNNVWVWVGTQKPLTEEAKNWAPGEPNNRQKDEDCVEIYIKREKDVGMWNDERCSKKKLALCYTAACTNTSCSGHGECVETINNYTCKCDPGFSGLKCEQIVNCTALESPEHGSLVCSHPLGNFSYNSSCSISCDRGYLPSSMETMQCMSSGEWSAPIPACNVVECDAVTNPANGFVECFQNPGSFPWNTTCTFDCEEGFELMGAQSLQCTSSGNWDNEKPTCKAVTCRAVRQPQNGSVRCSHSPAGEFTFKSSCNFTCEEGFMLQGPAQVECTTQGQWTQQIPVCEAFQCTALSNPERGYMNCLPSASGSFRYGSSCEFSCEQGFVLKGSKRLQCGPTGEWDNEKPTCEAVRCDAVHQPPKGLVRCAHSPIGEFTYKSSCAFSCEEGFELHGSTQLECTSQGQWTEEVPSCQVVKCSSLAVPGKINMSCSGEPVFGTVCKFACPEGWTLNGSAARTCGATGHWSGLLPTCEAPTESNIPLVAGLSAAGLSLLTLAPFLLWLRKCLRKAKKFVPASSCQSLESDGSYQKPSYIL

COc1ccc(/C=C/S(=O)(=O)NC(=O)c2ccc(C)cc2Cl)cc1
active: [3] 23.7 µM
not listed: [16] | [17] | [18] | [19]
inactive: all other assays above

C1=CCCC=CCCC=CCC1
active: [4] 56.5 µM
not listed: [1] | [3] | [5] | [6] | [15] | [18] | [19]
inactive: all other assays above

COc1cccc(-c2ccc(/C=C\CN3CCCCCC3)cc2Cl)c1
inactive: [1] | [3] | [6] | [7] | [18] | [15]
active: [2] 33.5 µM | [4] 4.81 µM | [8] 28.6 µM | [9] 29 µM | [10] 30.9 µM | [11] 25 µM | [12] 27.8 µM | [13] 31.9 µM | [14] 34.3 µM

O=C1CCC(N2C(=O)c3ccccc3C2=O)C(=O)N1 (stereo unspecified)
not listed: [4] | [5] | [6] | [7] | [15] | [16] | [17]
inactive: all other assays above

O=c1[nH]c2ccc(S(=O)CCN3CCC(Cc4ccc(F)cc4)CC3)cc2o1 (stereo unspecified)
active: [3] 7.65 µM | [4] 6.22 µM | [11] 4.88 µM
not listed: [5] | [6] | [16] | [17] | [18] | [19]
inactive: all other assays above

Nc1ccc(Nc2ccccc2)cc1
active: [19] 3.97 µM | [8] 5.7 µM | [12] 2.83 µM
not listed: [1] | [5] | [6] | [15] | [17] | [18]
inactive: all other assays above

O=C(OC[C@H]1O[C@@H](OC(=O)c2cc(O)c(O)c(OC(=O)c3cc(O)c(O)c(O)c3)c2)[C@H](OC(=O)c2cc(O)c(O)c(OC(=O)c3cc(O)c(O)c(O)c3)c2)[C@@H](OC(=O)c2cc(O)c(O)c(OC(=O)c3cc(O)c(O)c(O)c3)c2)[C@@H]1OC(=O)c1cc(O)c(O)c(OC(=O)c2cc(O)c(O)c(O)c2)c1)c1cc(O)c(O)c(OC(=O)c2cc(O)c(O)c(O)c2)c1
active: [9] 7.85 µM | [10] 9.09 µM | [11] 6.1 µM | [12] 9.13 µM
not listed: [1] | [15] | [19]
inactive: all other assays above
